The source of these data is PMC5836133, “The intracellular immune receptor Rx1 regulates the DNA-binding activity of a Golden2-like transcription factor”.

Over roughly 16,000 sequences, “e-score” has its median near -0.044; the highest 2% begin near 0.38. The entries come from a sample that favours the highest values as a whole.

This assay deals with T1, GST-NbGlk1(82-244) (Nicotiana benthamiana).
T1 chain: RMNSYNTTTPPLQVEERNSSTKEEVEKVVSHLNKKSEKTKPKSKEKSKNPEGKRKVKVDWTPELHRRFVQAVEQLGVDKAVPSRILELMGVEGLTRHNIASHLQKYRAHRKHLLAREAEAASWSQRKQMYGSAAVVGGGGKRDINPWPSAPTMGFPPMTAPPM
Nature of the assay: protein-binding microarray; NbGlk1 is a Golden2-like transcription factor of Nicotiana benthamiana; high values mean tight binding. The note with it: protein: recombinant; tags: GST (pTH6838); dsDNA, one strand shown.
For AGGCGATC, the binding signal was found to be 0.3174 ± 0.0029 E-score.
Take AACAGATA: the binding signal turned out to be 0.271 ± 0.00439 E-score.
In the case of AGGATTGC it was 0.45 ± 0.0104 E-score; in that of AGATATCG, 0.462 ± 0.00283 E-score; in that of AAAAGATC, 0.301 ± 0.0113 E-score.
In the case of AATCGAGC it was 0.207 ± 0.052 E-score; in that of ATTTTATA, 0.281 ± 0.0713 E-score.
In the case of AGAATCTA it was 0.48 ± 0.00879 E-score; in that of ATTCGCTG, 0.298 ± 0.0414 E-score.
ATATTCGG: the binding signal was 0.228 ± 0.0147 E-score.
In the case of ATGGAATC it was 0.385 ± 0.0354 E-score; in that of ATACAGAA, 0.221 ± 0.0562 E-score; in that of ATATTGCC, 0.249 ± 0.0822 E-score.
In the case of AATGCAAT it was 0.303 ± 0.0228 E-score; in that of AGATCTCG, 0.431 ± 0.0229 E-score.
In the case of AATCTCCA it was 0.389 ± 0.05 E-score; in that of ATCGCGAC, 0.287 ± 0.126 E-score.
AATCCGCT: the binding signal worked out at 0.388 ± 0.0352 E-score.
Regarding CAATCAGG, the binding signal is 0.294 ± 0.0424 E-score.
Regarding CAAAATAA, the binding signal stood at 0.205 ± 0.0749 E-score.
In the case of AAGATTAT it was 0.288 ± 0.039 E-score; in that of AGCAGAAT, 0.255 ± 0.0466 E-score; in that of ATATACAG, 0.262 ± 0.0848 E-score.
ATCCGCAT: the binding signal came out at 0.272 ± 0.0412 E-score.
In the case of ACTGTAAA it was 0.2014 ± 0.00123 E-score; in that of CAGATACG, 0.391 ± 0.0206 E-score; in that of AATCTTAC, 0.375 ± 0.0424 E-score.
In the case of ATTTCCAA it was 0.36 ± 0.0335 E-score; in that of ATCGCAAT, 0.397 ± 0.0277 E-score.
In the case of AAATTCTG it was 0.235 ± 0.065 E-score; in that of ATCCCCGG, 0.256 ± 0.0142 E-score; in that of AGAATTCG, 0.221 ± 0.0588 E-score.
With AGATCGCT, the binding signal is 0.346 ± 0.00634 E-score.
In the case of AATAAAAT it was 0.285 ± 0.0273 E-score; in that of ATATCAAT, 0.281 ± 0.00703 E-score; in that of ATCCGCCA, 0.254 ± 0.0406 E-score.
In the case of AGATTTAG it was 0.276 ± 0.0684 E-score; in that of AGGGATAT, 0.353 ± 0.00472 E-score.
In the case of AACCAGAT it was 0.301 ± 0.00304 E-score.
With AGATTCCG, the binding signal is 0.4631 ± 0.000925 E-score.
As to ATATCCGA, the binding signal is 0.4021 ± 0.00123 E-score.
In the case of ATCTGAAT it was 0.319 ± 0.0412 E-score.
As to AAAATATT, the binding signal is 0.3158 ± 0.000558 E-score.
In the case of AATCTCGC it was 0.411 ± 0.0281 E-score; in that of AAACAGAT, 0.229 ± 0.0973 E-score; in that of AGGAATCA, 0.32 ± 0.0361 E-score.
In the case of AATCCTCA it was 0.376 ± 0.0245 E-score; in that of ATTATGGA, 0.277 ± 0.0309 E-score.
In the case of AATAGGAT it was 0.218 ± 0.15 E-score.
In the case of ACTGTGAT, the binding signal was 0.208 ± 0.0601 E-score.
In the case of AATCGCAC it was 0.296 ± 0.0196 E-score; in that of ATTACACA, 0.31 ± 0.0413 E-score; in that of ATATCTCA, 0.3895 ± 0.00167 E-score.
In the case of AAAGATTG it was 0.335 ± 0.0169 E-score.
AATCCATT: the binding signal is 0.38 ± 0.039 E-score.
As for AGGATATG, the binding signal amounted to 0.301 ± 0.025 E-score.
In the case of ATATCTCG it was 0.435 ± 0.0109 E-score; in that of ATTTGTTA, 0.237 ± 0.0814 E-score; in that of AATCTCTA, 0.3774 ± 0.00278 E-score.
In the case of AATCAAGT it was 0.233 ± 0.1 E-score; in that of CAGAATTC, 0.234 ± 0.013 E-score; in that of ACGTATAA, 0.241 ± 0.0276 E-score.
In the case of ATCAGATC it was 0.35 ± 0.0204 E-score; in that of AGATTCAC, 0.289 ± 0.0335 E-score.
Turning to AGGCAATC, the binding signal was 0.417 ± 0.0072 E-score.
In the case of AATATAGA it was 0.271 ± 0.00595 E-score; in that of AATATAAA, 0.254 ± 0.107 E-score; in that of ACGATTCT, 0.362 ± 0.0226 E-score.
In the case of AATCTACA it was 0.401 ± 0.0303 E-score; in that of ATTCCTTG, 0.228 ± 0.115 E-score; in that of ATCTTGAC, 0.272 ± 0.0538 E-score.
In the case of ACGAAAAT it was 0.272 ± 0.0271 E-score.
On to ATTCTATA, for which the binding signal is 0.284 ± 0.0791 E-score.
In the case of AGATTTCC it was 0.4969 ± 0.000664 E-score.
In the case of AGATCCTA it was 0.314 ± 0.00874 E-score; in that of AAATATCC, 0.42 ± 0.011 E-score.
In the case of ATATTCCA it was 0.326 ± 0.0114 E-score; in that of AATCCGGA, 0.42 ± 0.0333 E-score.
Turning to AAAAATCA, the binding signal was 0.336 ± 0.0224 E-score.
In the case of CACGATTA it was 0.202 ± 0.0336 E-score; in that of AAGGTAAT, 0.217 ± 0.0574 E-score; in that of ATCTATCA, 0.276 ± 0.0314 E-score.
Turning to AGGGATTC, the binding signal turned out to be 0.359 ± 0.0107 E-score.
In the case of ATCCGGCA it was 0.253 ± 0.0503 E-score.
Consider ACAGATTC, for which the binding signal was 0.429 ± 0.0275 E-score.
In the case of AATCCCAT it was 0.331 ± 0.00747 E-score.
Regarding AAATCGTC, the binding signal came out at 0.354 ± 0.0288 E-score.
In the case of AAGTATCT it was 0.249 ± 0.0273 E-score.
In the case of AATCCAAT it was 0.408 ± 0.0114 E-score; in that of AATCCCAC, 0.318 ± 0.0378 E-score.
In the case of AACACAAT it was 0.213 ± 0.0479 E-score; in that of AATCCCAG, 0.342 ± 0.0163 E-score; in that of ATATTGCG, 0.328 ± 0.0285 E-score.
Consider ATTTTCAG, for which the binding signal came out at 0.282 ± 0.0614 E-score.
In the case of AAATCAGG it was 0.365 ± 0.0118 E-score.
In the case of ATACGCTA it was 0.239 ± 0.0564 E-score; in that of ACGTGGAT, 0.283 ± 0.0431 E-score; in that of ATTACGTA, 0.354 ± 0.0309 E-score.
In the case of AATTCCCG it was 0.27 ± 0.108 E-score; in that of ATATCTTG, 0.436 ± 0.0173 E-score.
Turning to CAGATCGC, the binding signal came out at 0.417 ± 0.00441 E-score.
In the case of AATCGCAA it was 0.359 ± 0.0518 E-score; in that of AGATTCCC, 0.493 ± 0.00512 E-score; in that of AAAGTAAT, 0.215 ± 0.0195 E-score.
In the case of ATTCTAAA it was 0.221 ± 0.0153 E-score.
With ATATCGCC, the binding signal came to 0.333 ± 0.0165 E-score.
In the case of CAATCTCC it was 0.349 ± 0.0541 E-score; in that of ATTACGAC, 0.351 ± 0.0302 E-score; in that of AATCCGCA, 0.395 ± 0.0273 E-score.
In the case of ATTCGGGA it was 0.286 ± 0.0532 E-score; in that of AGTATCTA, 0.305 ± 0.0244 E-score.
With AATCAGAA, the binding signal is 0.333 ± 0.0384 E-score.
ATTGCGGG: the binding signal came out at 0.26 ± 0.0952 E-score.
In the case of ACGATTTC it was 0.411 ± 0.0236 E-score; in that of ATCTAGTA, 0.316 ± 0.0615 E-score.
